tim10-1 inh: growth inhibitors of tim10-1 mutant yeast. S. cerevisiae tim10-1 ts strain growth, BacTiter-Glo, 24 h. inhibition, % at 20 µM. 330,000 tested, 2.2% active;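 active means inhibition of at least 40%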;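 further: mutant grown at 25 °C; 0% = DMSO wells with yeast and 100% = wells holding no yeast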
TIM10 inh: TIM10 yeast growth inhibition; S. cerevisiae TIM10 strain growth, BacTiter-Glo luminescence, 24 h; inhibition, % at 10 µM; 330,000 tested, 1.4% active; AID 463195;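 active means inhibition of 40% or more at the single tested concentration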;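 further: wild-type TIM10 isogenic control strain grown at permissive 25 °C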
PfHsp90 set2: inhibits growth of yeast expressing Plasmodium falciparum Hsp90; S. cerevisiae expressing PfHsp90, BacTiter-Glo ATP, 48 h; yeast lacking PDR1 and PDR3 efflux regulators; inhibition, % at 9.4 µM; 310,000 tested, 0.32% active; AID 504621;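 active means every replicate shows inhibition above about 80%, whatever the replicate mean, limit read from the data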;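 further: 0% = DMSO neutral controls and 100% = 20 µM radicicol positive controls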
tim23-1 inh: growth inhibitors of tim23-1 mutant yeast | S. cerevisiae tim23-1 growth, BacTiter-Glo luminescence, 24 h | inhibition, % at 20 µM | 330,000 tested, 1.3% active;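 active means growth inhibition of the mutant yeast at or above 50%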;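 further: temperature-sensitive mutant grown at 25 °C; plate controls were DMSO-treated mutant yeast for no effect and medium wells lacking yeast for full effect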
V-ATPase pH: yeast V-ATPase proton transport regulation by pHLuorin | S. cerevisiae, pHLuorin cytosolic pH fluorescence | response, % at 10 µM | 350,000 tested, 0.37% active; in the data active means response mostly above about 7.3%, no sharp cut-off; inactive means mostly below about 5.4%; further: actives read high
tim10-1 confirm: tim10-1 yeast growth inhibition, confirmed; shares compounds with tim10-1 inh; S. cerevisiae tim10-1 ts strain growth, BacTiter-Glo, 24 h; inhibition, % at 20 µM; 7,400 tested, 56% active; AID 463213;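 active means inhibition of yeast growth at or above a set limit in either of two repeat tests at 20 µM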;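 further: tim10-1 mutant grown at permissive 25 °C to find synthetic lethal compounds; 0% = DMSO yeast wells and 100% = medium wells without yeast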
An asterisk follows results filed as active; x = no result shown. Sampled rows, rich in hits. Any-hit rate of the full collection: about 3.7%.

SMILES	tim10-1 inh	TIM10 inh	PfHsp90 set2	tim23-1 inh	V-ATPase pH	tim10-1 confirm
CCOc1ccccc1C1N=C(c2ccc(OC)cc2)CC(c2ccccc2O)N1 (stereo unspecified)	44*	18	-8	42	-2	18
Cc1nn(Cc2ccc(C(=O)Nc3ccccc3F)cc2)c(C)c1Cl	41*	11	-5	11	3	26
Cc1ccc(NC(=O)C2CCCN2C(=O)NC2CCCCC2)cc1F (stereo unspecified)	7	-4	25	7	-5	x
C/C(=N\NC(=S)Nc1c(C)cccc1C)c1ccc(OC(F)F)cc1	43*	32	-13	17	-1	41*
COCCNC(=O)CSc1nc(-c2ccccc2)cs1	11	-6	1	4	0	x
O=C(Nc1nc(-c2cc(F)ccc2F)cs1)C1=COCCO1	46*	27	x	32	-6	30
C/C(=N/Nc1ccc(C(=O)O)cc1)c1ccc(O)c(O)c1O	4	-13	1	-5	0	x
COc1ccc(N(CC(=O)N2CCN(c3ccccc3)CC2)S(=O)(=O)c2ccccc2)cc1	x	x	x	x	-1	x
O=C(NCc1ccc2c(c1)OCO2)c1ccccc1	8	-6	-26	10	-2	x
CCOC(=O)c1cnc2ccc(C)cc2c1Nc1ccc(N2CCOCC2)cc1	41*	15	-15	-17	2	26
O=C(NNC(=O)c1ccc([N+](=O)[O-])cc1C(=O)O)c1ccncc1	-3	-10	12	9	-1	x
CCCc1nnc(NS(=O)(=O)c2ccc(C)cc2)o1	x	x	-18	x	-1	x
O=C(Nc1nnc(-c2ccccn2)o1)c1ccc(Br)cc1	46*	14	-38	29	1	29
Nc1c(Br)cc(Br)c2c1C(=O)c1c(cccc1S(=O)(=O)O)C2=O	x	x	x	x	3	x
COc1ccc(C(=O)NCC(=O)OCc2ccccc2F)cc1	18	-6	-1	22	0	x
CN(C(=O)CS(=O)(=O)c1cn(CC(=O)N2CCCC2)c2ccccc12)c1ccccc1	-19	-2	3	-4	0	x
CCC(C)C(=O)N1c2ccccc2C(=C2SC(C(=O)OC)=C(C(=O)OC)S2)C(=S)C1(C)C (stereo unspecified)	44*	27	-2	32	-16	29
CCOc1cc(/C=C2\CN(CC)C/C(=C\c3ccc(O)c(OCC)c3)C2=O)ccc1O	49*	34	-11	42	3	29
O=C(Oc1ccc(C(=S)N2CCOCC2)cc1)c1ccccc1[N+](=O)[O-]	42*	29	-4	29	3	37*
Cc1cc(NCc2ccccn2)n2nc(C)c(-c3ccc(Cl)cc3)c2n1	18	27	2	17	2	x
O=C(COC(=O)C1=Cc2ccccc2OC1)NCc1ccc(F)cc1	x	x	-8	x	-1	x
CC(/C=C1\SC(=S)N(NC(=O)c2cccc(O)c2)C1=O)=C\c1ccccc1	51*	11	-100	42	6	31*
C=CCNC(=O)/C(C#N)=C/c1ccccc1OCc1ccc(C(=O)OC)cc1	45*	31	15	45	1	27
Cc1cc(NC(=O)CSc2nc(-c3cccs3)cc(C(F)(F)F)n2)no1	-6	-6	5	1	-1	x
CC(=O)Nc1cc(C)nn1-c1nc(C)cc(C)n1	9	-15	11	2	0	x
SMILES	tim10-1 inh	TIM10 inh	PfHsp90 set2	tim23-1 inh	V-ATPase pH	tim10-1 confirm
CCC(C)c1ccc(NC(=S)Nc2ccc(OC)cc2C)cc1 (stereo unspecified)	45*	32	22	45	0	36*
COc1cc2c(cc1OC)CN(C(=O)c1ccc(-c3ccccc3)cc1)CC2	49*	24	-2	44	2	38*
O=C(COc1ccc([N+](=O)[O-])cc1Cl)N(C1CCCCC1)C1CCS(=O)(=O)C1 (stereo unspecified)	0	0	x	7	0	x
Cc1ccc(NC(=O)N2CCc3ccccc3C2)c(C)c1	6	0	-4	15	0	x
CC(=O)Nc1ccc(NC(=O)c2c(C)nn(-c3ccccc3)c2Cl)cc1C	-1	-11	10	2	-3	x
N/C(=N\OC(=O)Cc1ccc([N+](=O)[O-])cc1)c1cccc(Br)c1	58*	13	x	24	2	50*
O=C1/C(=C/c2ccc([N+](=O)[O-])cc2)C=C(c2ccccc2)N1c1ccc(O)cc1	41*	18	-9	1	2	37*
CCOCCOC(=O)c1ccc(NC(=O)C2COc3ccccc3O2)cc1 (stereo unspecified)	42*	14	-15	41	3	26
CCCCn1c(SCC(=O)NNC(=O)c2ccccc2)n[nH]c1=O	1	3	0	0	2	x
Cc1ccc2nsnc2c1NS(=O)(=O)c1c(C)ccc2nsnc12	40	12	-6	31	-3	x
Clc1ccc(Cl)c2sc(N3CCCC3)nc12	47*	24	-44	46	1	37*
COc1ccc(C2(CNC(=O)C(=O)Nc3ccc(C)cc3)CCOCC2)cc1	5	13	-1	17	1	x
CC(C)(C)c1ccc(/C=C(\C#N)C(=O)NCCN2CCOCC2)cc1	40*	32	x	43	-2	33*
CC(C)C(=O)N[C@@H]1c2ccccc2CC[C@@H]1O	2	-7	-5	15	-1	x
N#C/C(C(=O)N1CCCCC1)=C1/N=C(NC(=O)c2ccc(F)cc2)c2ccccc21	44*	15	-15	29	4	-3
O=C(Nc1ccccc1N1CCN(C(=O)c2ccc(Cl)cc2)CC1)c1ccc([N+](=O)[O-])o1	44*	11	-8	30	-1	24
COc1ccc(C(=S)NCS(=O)(=O)c2ccc(C)cc2)cc1	40*	15	2	32	-3	19
C=C(C)CC1Nc2ccccc2NC1CC(=C)C (stereo unspecified)	42*	34	9	43	-1	41*
C/C1=C\CCC2C(/C=C(\C)CC1)OC(=O)C2CN1CCCCC1 (stereo unspecified)	40*	30	-9	35	-3	43*
c1ccc(Nc2cccc(Nc3ccccc3)c2)cc1	54*	21	-76	37	0	76*
CC(=O)N1C(C)(C)CC(=NOC(=O)c2ccc(C)cc2)CC1(C)C	-3	-11	18	8	0	x
CCCCCCC(=O)Nc1nc(C)c(-c2csc(Nc3ccc(Cl)cc3)n2)s1	39	23	-3	24	-1	x
O=C(c1cn(-c2ccccc2)nc1-c1ccncc1)n1nnc2ccccc21	53*	27	-15	40	2	39*
O=C(OCc1ccccc1)/C(=C/c1ccc(Cl)cc1)NC(=O)c1ccccc1Cl	-12	-20	x	-8	-2	x
COc1ccc(-n2cc(CNC3CCC(O)CC3)c(-c3cccc(F)c3)n2)cc1 (stereo unspecified)	9	7	3	0	-3	x
CN(Cc1ccccc1)C(=O)c1ccc(NC(=O)Cc2cccc(NC(=O)C3CCCN(C(=O)C4CCCCC4)C3)c2)cc1 (stereo unspecified)	9	1	x	7	-2	x
O=C(CSc1nc2ccccc2c(=O)n1-c1ccc(F)cc1F)Nc1ccc2c(c1)CCC2	32	-1	-8	17	0	x
Cc1ccc(C(=O)Nc2ccccc2Oc2ccccc2)o1	10	0	-9	22	0	x

Screens as filed in PubChem.
